We go through twelve compounds from PubChem BioAssay (NCI).

Compounds without any hit were thinned out: in the full panel of roughly 83,000, 20% have a hit.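 For each line, cells grew in 96-well plates with the test compound present at a single concentration for 48 hours.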 Values without a mark were called inactive. The source made the active and inactive calls. How the source made its calls: active means growth percent below 10; inactive means the rest.

Holding throughout (experiment): NCI-60 one-dose screen, 48 h (100 = growth as untreated, 0 = no growth, -100 = all killed)
Conditions in all cases: 10 µM unless noted

The subject of test [1] is HCT-15 colon.
The test system of test [2] is HT29 colon.
For test [3], the system named is SNB-75 CNS.
Test [4] relates to SNB-19 CNS.
For test [5], the system named is U251 CNS.
The subject of test [6] is PC-3 prostate.
The test system of test [7] is SK-MEL-5 melanoma.
In test [8] the test system is UACC-62 melanoma.
Test [9] has as its system LOX IMVI melanoma.
The subject of test [10] is SK-MEL-28 melanoma.

Turning to `COc1ccc(NC2=C(Cl)C(=O)c3nc(C)ccc3C2=O)cc1OC`, the growth in test [1] was 82.3%; in test [2], 110%; in test [3], 111%; in [4], 94.6%; in test [5], 106%; in test [6] it was 70.6%. The growth in test [7] was 86.6%; in test [8], 71.8%; in test [9] it was -3.09% (active); in [10] it was 102%.

Take `COc1ccc(C(=O)CSc2nc3c(c(Nc4ccc(S(N)(=O)=O)cc4)n2)CCCC3)cc1`: the growth in test [1] was 88.4%; in test [2] it was 96.4%; in test [3] it was 119%; in test [4] it was 94.1%; in test [5], 89.9%; in [6] it was 83.7%. In addition, the growth in [7] was 96.6%; in [8] it was 93.5%; in test [9] it was 83%; in test [10], 110%.

As for `COC[C@]12CCC(C)(C)C[C@H]1C1=CC[C@@H]3[C@@]4(C)CCCNC(C)(C)[C@@H]4CC[C@@]3(C)[C@]1(C)CC2`, the growth in test [1] is -86.5% (active); in test [2], -28% (active); in test [3], 12%; in test [4], -2.59% (active); in test [5] it was -58.1% (active); in test [6] it was 0.7% (active). Further, the growth was -98.1% (active) in [7], -74% (active) in test [8], -94.6% (active) in test [9] and -79.4% (active) in [10].

For `O=C(NNc1nc2cc(F)ccc2n2c(CN3CCCC3)ccc12)c1cnccn1`, the growth was 23% in test [1]; 24% in test [2]; 65% in [3]; 25.2% in [4]; 19.8% in test [5]; 21.4% in test [6]. Moreover, the growth in [7] is 22.3%; in test [8] it was 17.9%; in [9], 3.56% (active); in test [10], 30.8%.

Turning to `Cn1ccnc1C(=O)/C=C/c1ccc(CNC(=O)c2ccc(F)cc2)cc1`, the growth was 8.09% (active) in test [1]; 10.2% in test [2]; 60.6% in [3]; 15.6% in [4]; 17.7% in test [5]; 23.5% in test [6]. The growth in test [7] is 72.8%; in test [8], 43.2%; in test [9] it was -1.32% (active); in [10], 80.5%.

Consider `N#Cc1cccc(CN2CCC3=C(C2)C(=O)N(Cc2ccc(Cl)cc2)C2=NCCCN23)c1`, for which the growth in test [1] was 16.6%; in test [2], 28%; in test [3], 68%; in test [4], 21.8%; in test [5], 23.7%; in test [6], 24%. Besides, the growth in test [7] was 8.1% (active); in test [8] it was 25%; in test [9] it was 43.8%; in test [10] it was 44.8%.

As to `O=C(NNc1nc2cc(F)ccc2n2cccc12)c1ccncn1`, the growth in test [1] is 25.8%; in test [2], 28.3%; in [3], -2.99% (active); in [4] it was 25.1%; in [5], 12.9%; in test [6], 35.6%. In addition, the growth was -22.1% (active) in test [7], 4.91% (active) in test [8], 7.82% (active) in test [9] and 23.5% in test [10].

As to `C#Cc1nc(C(=O)NCCC(=O)Nc2ccc(NC(=O)c3ccc(/C=C/C(=O)c4nccn4C)cc3)cc2)cs1`, the growth in test [1] was 16.7%; in test [2], 2.68% (active); in test [3] it was 56.6%; in test [4], 35.1%; in test [5], 3.44% (active); in [6], 42.5%. Further, the growth is 87% in test [7], 38.6% in test [8], -90.1% (active) in test [9] and 84.8% in test [10].

`COC(=O)c1[nH]nc2c1C1(C(=O)N(C)c3ccccc31)C(C#N)=C(N)O2` (stereo not given): the growth is 101% in test [1]; 104% in test [2]; 91.5% in test [3]; 101% in [4]; 105% in [5]; 91% in test [6]. Further, the growth is 99.4% in test [7], 96.1% in test [8], 97% in [9] and 105% in test [10].

Turning to `CC1=N[C@@H]2CN(C(=O)OC(C)(C)C)C[C@@H]2n2c1cc1ccccc1c2=O`, the growth in [1] is 104%; in test [2], 106%; in [3], 91.7%; in [4], 105%; in [5] it was 106%; in test [6] it was 92%. Moreover, the growth in test [7] was 99.1%; in test [8], 97.9%; in test [9] it was 98.2%; in [10] it was 115%.

Regarding `COc1ccc(-n2c(/C=C3\C(=O)Nc4ccccc43)ccc2CO)cc1`, the growth was 89.7% in test [1]; 105% in [2]; 101% in [3]; 90% in [4]; 95.1% in test [5]; 96.4% in [6]. Further, the growth was 94.5% in test [7], 83.3% in test [8], 94.6% in [9] and 101% in test [10].

For the compound `NS(=O)(=O)c1ccc(Nc2nc(N/N=C/c3ccc(Cl)cc3)nc(Nc3ccccc3)n2)cc1`, the growth in test [1] is 76.4%; in test [2], 34.2%; in test [3], 94.3%; in test [4], 81.8%; in [5], 54.6%; in [6] it was 51.7%. Moreover, the growth in test [7] is 69.1%; in [8], 74.9%; in test [9], 60.4%; in [10], 75.3%.
